# This is part of a sample that, as a whole, favours compounds with a hit. Of some 83,000 tested, about 20% had one in any assay.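 For each line, cells grew in 96-well plates with the test compound present at a single concentration for 48 hours.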 A number with no mark means an inactive call. Active and inactive are the calls of the source. Rule for the calls: active = growth percent below 10; inactive = the rest.
# How the values were obtained:
# Experiment in all cases: NCI-60 one-dose screen, 48 h (100 = growth as untreated, 0 = no growth, -100 = all killed)
# Conditions in all cases: 10 µM unless noted
# [1] = test system: NCI-H23 lung
# [2] = test system: NCI-H226 lung
# [3] = test system: NCI-H322M lung
# [4] = test system: HOP-62 NSCLC
# [5] = test system: NCI-H460 lung
# [6] = test system: HOP-92 NSCLC
# [7] = test system: NCI-H522 lung
# [8] = test system: A549/ATCC NSCLC
# [9] = test system: 786-0 renal
# [10] = test system: COLO 205 colon
# [11] = test system: K-562 leukemia
# [12] = test system: MALME-3M melanoma
# [13] = test system: MDA-MB-231 breast
# [14] = test system: RXF 393 renal
# [15] = test system: SF-268 CNS
# [16] = test system: SF-295 CNS
# [17] = test system: SF-539 CNS
# [18] = test system: UACC-257 melanoma
# [19] = test system: M14 melanoma
# [20] = test system: DU-145 prostate
SMILES,growth [1],growth [2],growth [3],growth [4],growth [5],growth [6],growth [7],growth [8],growth [9],growth [10],growth [11],growth [12],growth [13],growth [14],growth [15],growth [16],growth [17],growth [18],growth [19],growth [20]
CN1C=CN(Cc2ccc(-c3ccccn3)nc2)[CH-]1.CN1C=CN(Cc2ccc(-c3ccccn3)nc2)[CH-]1.[Au+3],36.3%,66.7%,-3% (active),61.6%,21.3%,66.6%,34.2%,45.2%,52.8%,28.4%,21.9%,21.5%,28.1%,19.5%,44.1%,17.3%,17.4%,2.13% (active),35.6%,
COc1cc(NCCCCCN)c2ncccc2c1,100%,112%,122%,102%,117%,117%,137%,105%,119%,119%,102%,99%,,129%,106%,112%,,107%,96.8%,119%
COc1cc(-c2ncn(/C=C\C(=O)OC(C)C)n2)cc(C(F)(F)F)c1,17.5%,-47% (active),0.838% (active),-18.5% (active),-31.7% (active),7.61% (active),-70.9% (active),12.9%,9.65% (active),-62.2% (active),3.62% (active),-1.62% (active),,-41.1% (active),-1.06% (active),61.3%,-36.8% (active),60.3%,,15.7%
O=C(CSc1nc2ccccc2[nH]1)Nc1ccc(-c2nc3ccccc3s2)c(Cl)c1,-32.5% (active),40.3%,64.9%,10.2%,-4.98% (active),-11.9% (active),-9.43% (active),-33.7% (active),-72.9% (active),19.5%,20.4%,2.26% (active),-36.8% (active),21.8%,,3.63% (active),-88.6% (active),16%,-58.1% (active),
O=C1c2c(Cl)c(Cl)c(Cl)c(Cl)c2C(=O)C2(Cl)CC=CCC12Cl (configuration not stated),10%,73%,72.6%,-90.2% (active),50.3%,-58.1% (active),-80.7% (active),74.1%,0.0645% (active),-77.3% (active),,-3.27% (active),18.2%,-78.3% (active),-96.2% (active),106%,48.1%,-34.4% (active),-12% (active),-74.2% (active)
COc1cc(Nc2ncccc2C(=O)NCc2cn(Cc3cccc(Oc4ccccc4)c3)nn2)cc(OC)c1,66.2%,91.7%,65.2%,56.6%,20.2%,108%,5.73% (active),38.6%,51%,38.3%,,56.1%,26.3%,64.2%,47.2%,28.3%,38.5%,74%,31.2%,68.9%
O=C(O)Cc1cccc(=O)c(O)c1C(=O)O,108%,111%,129%,103%,124%,103%,106%,104%,100%,108%,,92.5%,110%,112%,107%,117%,110%,103%,102%,117%
O=S(=O)(c1ccc(OCCO)cc1)c1ccc(OCCO)cc1,106%,106%,91.8%,114%,104%,87.2%,82.7%,101%,112%,132%,101%,98.6%,112%,119%,122%,118%,110%,85.7%,102%,
CC(O)CN1CCCCC1 (configuration not stated),100%,106%,111%,122%,104%,111%,88.8%,105%,105%,111%,,112%,105%,108%,101%,104%,111%,104%,105%,117%
Cn1c(=O)c2[nH]c(C3CC=CCC3)nc2n(C)c1=O (configuration not stated),98.2%,103%,102%,90.5%,109%,70.1%,98%,106%,105%,97.4%,,107%,94.6%,115%,96%,89.5%,,116%,111%,101%
CC(=O)Oc1csc(N(C(C)=O)c2cc(C(=O)O)cc(C(=O)O)c2)n1,93.1%,101%,99.8%,99%,102%,47.3%,93.1%,97.1%,,99.7%,102%,87.9%,89.2%,95.8%,92.9%,96.4%,89.6%,92.8%,84.5%,97.4%
O=C(NCc1cn(Cc2cccc(Oc3ccccc3)c2)nn1)c1cccnc1Nc1ccc(F)cc1,69.4%,88.5%,77.4%,59.3%,34.4%,114%,31.3%,59.5%,69.8%,70.7%,,67.5%,42.2%,65.9%,67.7%,50.7%,62.6%,76.8%,48.1%,63.6%
COc1ccc(/C(C#N)=C/c2cc(OC)c(OC)c(OC)c2)cc1,62.3%,70.6%,59.7%,46.7%,16.9%,31.6%,15.8%,32.5%,51.2%,24.3%,19%,,58.1%,56.7%,61.9%,,23.1%,52.8%,17.2%,82.7%
N#Cc1c(Nc2ccccc2)nc2n(c1=O)-c1ccccc1Sc1ccccc1-2,88.5%,84.4%,90.7%,98.8%,90.7%,58.7%,75.2%,78.8%,90.2%,84.1%,57.6%,,63.7%,82.2%,85.3%,84%,84.4%,105%,95.1%,90%
CCCCN(CCCC)c1ccc(C(=N)c2ccc(N(CCCC)CCCC)cc2)cc1,-77% (active),-90.7% (active),11.9%,-96.8% (active),-85.9% (active),-83% (active),-87% (active),-86.6% (active),-91.2% (active),-96.2% (active),,-64.5% (active),-90.3% (active),-94.8% (active),-95.9% (active),-83.5% (active),-91.3% (active),-81.1% (active),-90.3% (active),-98.6% (active)
CCc1cnc(=S)n(-c2ccccc2)c1,88.5%,110%,117%,103%,116%,97.8%,105%,98.3%,99.9%,120%,117%,,107%,129%,100%,,101%,120%,106%,104%
O=C(O)/C=C/C(=O)c1ccc(Cl)cc1,116%,113%,104%,112%,112%,119%,80.4%,95.3%,105%,120%,,110%,122%,125%,96.6%,123%,107%,93.2%,101%,109%
